# Screens (PubChem)
# This is a sample that favours compounds with a hit; in the whole collection about 2.4% have one here.
# Cruzain inh Det: qHTS Assay for Promiscuous and Specific Inhibitors of Cruzain (with detergent). AID 1478, 2009. Cruzipain (Trypanosoma cruzi), P25779. actives 0.43% (n = 200,000). Potency, µM, for inactives: max response, negative = inhibition, actives largely listed as inhibitors. purified cruzain, Z-FR-AMC fluorescence, 0.01% Triton;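 further: plate controls were neutral wells for no effect and buffer without enzyme for full effect; nearly all actives have a fitted effect of over 40% in size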
# Target sequence (P25779 123-467 limits assumed): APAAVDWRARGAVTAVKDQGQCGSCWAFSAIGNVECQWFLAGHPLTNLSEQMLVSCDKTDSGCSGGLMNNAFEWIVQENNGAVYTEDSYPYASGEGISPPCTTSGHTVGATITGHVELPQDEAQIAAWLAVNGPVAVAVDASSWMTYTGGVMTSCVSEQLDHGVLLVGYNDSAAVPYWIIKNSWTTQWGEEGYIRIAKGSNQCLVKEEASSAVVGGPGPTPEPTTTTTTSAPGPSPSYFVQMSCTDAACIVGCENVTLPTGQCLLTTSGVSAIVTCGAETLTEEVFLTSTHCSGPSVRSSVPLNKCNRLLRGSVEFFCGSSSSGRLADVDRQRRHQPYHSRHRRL
#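 Compounds were screened in titration against cruzain (1.5 nM) with 0.01% Triton X-100 to counter colloidal aggregation. Activity was the AMC fluorescence increase over 60 s after adding 2 uM Z-FR-AMC at pH 5.5.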
# Cruzain inh noDet: qHTS Assay for Promiscuous and Specific Inhibitors of Cruzain (without detergent); Cruzipain (Trypanosoma cruzi), P25779; purified cruzain, Z-FR-AMC fluorescence, no detergent; Potency, µM, without a hit: max response, negative = inhibition, usual class: inhibitors; actives 2.3% (n = 200,000);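 further: plate controls were enzyme without inhibitor for no effect and buffer without enzyme for full effect; nearly all actives have a fitted effect of over 40% in size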
#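 Purified cruzain at 1.5 nM, pre-incubated 15 min with compound at room temperature in 100 mM sodium acetate pH 5.5, 5 mM DTT, 0.00005% Triton X-100. Reaction started with 2 uM Z-FR-AMC; AMC fluorescence increase over 60 s gives rate.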
# The depositor's hits bear a star; ? = inconclusive. The call rests on the fitted dose curve; in most records, active means well fitted curve in the direction sought with a large enough effect; inconclusive means small, poorly fitted or top-dose-only effect, or another doubt; inactive means no such curve, though single readings can be large; an effect the other way counts as inactive or inconclusive. Potency means the concentration at half of the fitted maximal effect.
SMILES,Cruzain inh Det,Cruzain inh noDet
CC(C)(C)C(=O)NC1(C(F)(F)F)C(=O)Nc2c1c(=O)[nH]c(=O)n2-c1ccccc1 (stereo not given),-3%,-1%
COC(=O)/C(=C/c1ccco1)NC(=O)c1ccccc1,-11%,7%
COc1ccccc1-c1nccc(NCc2cccnc2)n1,3%,14%
Cc1ccc(C(=O)Nc2ccc(OCc3ccccc3)cc2)cc1[N+](=O)[O-],-2%,13µM*
O=C(Nc1ccc(Cl)cc1)OCCN1CCN(Cc2ccccc2)CCC1=O,0%,7%
O=C(Nc1ccc(SC(F)F)cc1)c1cc(-c2ccc3c(c2)OCCO3)on1,0%,7.9µM*
CCN1C(c2ccccc2)=C(c2ccccc2)S/C1=C/C=C1\SC(=S)N(C)C1=O,-6%,10µM*
Cc1cc2nc(-c3ccc(SCC(=O)Nc4ccc5c(c4)OCCO5)nc3)[nH]c2cc1C,-5%,16µM*
COC(=O)c1sccc1NC(=O)/C=C/c1ccc(Cl)cc1,-2%,3%
CCOC(=O)CSCC(=O)N1N=C(c2cccs2)CC1c1ccc(F)cc1 (stereo not given),-9%,7%
N#C[C@H](c1ccccc1)N1CCCN([C@@H](C#N)c2ccccc2)C1c1ccccc1O (stereo not given in full),-1%,-1%
CCOC(=O)c1c(-c2ccc(C)cc2)csc1NC(=O)c1cc(-c2ccc(OC)cc2)on1,0%,-10%
CCCCOc1ccc(NC(=O)C(=O)NCCC2=CCCCC2)cc1,3%,10µM*
O=C(Nc1ccc(OC(F)(F)F)cc1)c1cc2ccccn2n1,-2%,25µM*
Cc1nn(-c2ccccc2)c(N2CCCC2)c1/C=C1\N=C(c2ccccc2)OC1=O,1.6µM*,0.79µM*
O=C(Nc1cc(Cl)cc(Cl)c1)c1ccc(F)c(S(=O)(=O)NC2CCCC2)c1,0%,0%
CCOCCCNC(=O)C1CCN(c2cc(C)nc3c(-c4ccc(Cl)cc4)c(C)nn23)CC1,2%,11%
O=C(NNC(=O)c1cc2cc3ccccc3nc2s1)c1cccc(C(F)(F)F)c1,-10%,25µM*
C=C(C)CSc1nnc([C@@H](N)Cc2c[nH]c3ccccc23)o1,-5%,2%
CN(Cc1ccccc1)c1ccc(-c2nc(-c3ccncc3)no2)cc1[N+](=O)[O-],-2%,11%
Nc1cc(C(=O)OCC(=O)NC(c2ccccc2)c2ccccc2)ccc1Cl,-1%,25µM*
COc1ccc(OC)c(NC(=O)COC(=O)CNC(=O)c2ccc(OC)c(OC)c2)c1,-1%,2%
CC(=O)N1CCC[C@@]2(CCN(Cc3ccccc3)C2)C1,4%,-4%
COc1ccc2cc3cc(C(=O)NCc4ccccn4)oc3nc2c1,32µM*,?
CN(C)S(=O)(=O)c1ccc(C(=O)NCCSc2c(-c3ccc(Br)cc3)[nH]c3ccccc23)cc1,1%,25µM*
SMILES,Cruzain inh Det,Cruzain inh noDet
COc1cc(NC(=O)CSc2nc(-c3ccc(C(C)C)cc3)no2)cc(OC)c1,1%,5%
N#C/C(=C(/O)CSc1ccccc1C(=O)O)c1nc2ccccc2s1,4%,-3%
CCc1nnc(NC(=O)c2ccc(COc3ccc(C)cc3)o2)s1,4%,25µM*
O=C(Nc1nc(-c2ccc3c(c2)OCCO3)cs1)c1ccc(S(=O)(=O)N2CCCCC2)cc1,-1%,13µM*
COc1ccc(NC(=O)Nc2nnc(N(CC(C)C)CC(C)C)s2)c(OC)c1,-3%,22%
CCCc1nc2ccccc2n1CCOc1ccccc1,-6%,0%
CCc1ccccc1NC(=O)C1c2ccccc2Oc2ccccc21,-2%,25µM*
Cc1cc(Nc2nc3ccccc3c3nnc(C)n23)ccc1Br,-1%,3%
O=C(CSc1nc(-c2cccc(Cl)c2)nc2cc(=O)[nH]n12)Nc1ccccc1,2%,-7%
CC(C)(C)OC(=O)N1CCC(c2c(C(=O)NCCN3CCc4ccccc4C3)cnn2-c2ccc(F)cc2)CC1,-2%,3%
O=c1oc2ccccc2cc1-c1csc(NN=C2CCCCC2)n1,-26%,20µM*
CCNC(=O)COc1ccc(Br)cc1Cl,8%,14%
O=C(Oc1ccccc1)N1CCC2(CCCN(c3ccc(-c4ccccc4)cc3)C2)CC1,0%,13µM*
CC1Cc2cc(S(=O)(=O)CCC(=O)Nc3cccc(F)c3)ccc2N1C(=O)C1CC1 (stereo not given),-1%,-10%
CC(=O)Nc1ccc(NC(=O)c2ccc3c(c2)CCN3S(=O)(=O)c2ccc(Cl)cc2)cc1,0%,8%
COc1ccccc1C(=O)Nc1cc2ccccc2oc1=O,20%,3%
CN(C)c1ccc(NC(=O)c2sc(SCC(=O)Nc3ccc(Br)cc3)nc2N)cc1,6%,10µM*
O=c1cc(CN2CCN(c3ccccc3)CC2)c2cc(O)c(-c3ccccc3)cc2o1,-2%,10µM*
Cc1cc(C(=O)CSc2nnnn2C)c(C)n1CCc1ccc(F)cc1,6%,25µM*
COc1ccc(N(C)S(=O)(=O)c2cccc(C(=O)Nc3ccc(OC)nc3)c2)cc1,-2%,8%
COc1ccc(NS(=O)(=O)c2ccc3[nH]c(=O)ccc3c2)cc1OC,-14%,6%
N=C(N)c1ccccc1,4%,-11%
COc1ccc(-c2nc3ccc(NS(=O)(=O)c4ccc(Cl)cc4)cc3o2)cc1,-6%,-23%
Cc1oc2c(cc(NS(=O)(=O)c3ccc(C(C)C)cc3)c3ccccc32)c1C(=O)O,?,19%
CCCC1=C/C(=C/c2ccc(-c3ccccc3OC)o2)C(=O)O1,-21%,?
SMILES,Cruzain inh Det,Cruzain inh noDet
CCCCOc1ccc(S(=O)(=O)Nc2ccc(-c3ccc(N4CCCCCC4)nn3)cc2)cc1,-4%,-24%
COC(=O)c1ccc(-c2csc(NC(=O)c3ccc(S(=O)(=O)N4CCc5ccccc5C4)cc3)n2)cc1,1%,6.3µM*
Cc1c(C(=O)N2CCCCCC2)c(S(=O)(=O)Nc2cccc(C#N)c2)c(C)n1C,0%,9%
O=C(Nc1cccc(-c2cn3ccccc3n2)c1)c1cccs1,-6%,3%
C#CC(C)(C)NS(=O)(=O)c1cc(-c2nnc(Nc3ccc(C)cc3)c3ccccc23)ccc1C,-3%,-16%
N#Cc1c(N)nc(SCc2ccncc2)c(C#N)c1-c1cccs1,-6%,25µM*
Cn1nc(-c2ccccc2)c(COC(=O)c2cccc(Cl)c2)c1S(=O)(=O)c1ccccc1,2%,25µM*
CCc1ccc2occ(CC(=O)Nc3c(C(=O)Nc4ccc(Cl)cc4)oc4ccccc34)c2c1,-2%,10µM*
CCOc1ccc(CNC(=O)c2ccc3c(c2)c(C)c(C)n3Cc2ccccc2)cc1OC,0%,-27%
N#Cc1c(NC(=O)COC(=O)c2ccc(F)cc2)sc2c1CCC2,2%,?
CCOC(=O)c1c(NC(=O)c2cc(=O)c3cc(Cl)ccc3o2)sc(C)c1C,0%,-12%
O=C(CSc1nnc(-c2ccc(Cl)cc2)c(-c2ccc(Cl)cc2)n1)NC1CCCC1,-8%,-9%
O=C(NCC(c1ccc2c(c1)OCO2)N1CCOCC1)c1c(F)cccc1F (stereo not given),-1%,-10%
CCOc1ccc(-c2cn(-c3ccc(OC)cc3)c(SCC(=O)Nc3ccccc3Cl)n2)cc1,0%,?
CCN(c1ccccc1)c1nnc(NC(=O)Nc2ccccc2F)s1,-3%,-11%
Cc1ccc2c(c1)N(C(=O)c1ccco1)C(C)(C)c1ssc(=S)c1-2,-2%,32µM*
O=C(Nc1ccc2oc(-c3ccccc3)nc2c1)c1ccc2ccccc2c1,-1%,6%
Cc1cc(NC(=O)c2cc(Cl)ccc2Cl)ccc1-c1cc2ccccc2oc1=O,-5%,17%
